This experiment has as its system firefly luciferase (FLuc). Kind of experiment: residual bioluminescent signal relative to negative control without GSH; higher = less interference (more residual luciferase signal). The conditions noted are these: screening conditions buffer. The procedure: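 Selected metal salts at 3-4 concentrations tested on purified FLuc, NLuc or RLuc in screening buffer with 0, 0.2 or 2 mM glutathione added; 10 min enzyme pre-incubation at RT, luminescence 10 min after substrate. Signal normalised to negative control without GSH (% N_VALUE); triplicate wells.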

Setting [1] is: metal salt concentration 1 mM, glutathione 0 mM.
The mark [2] stands for this setting: metal salt concentration 1 mM, glutathione 0.2 mM.
The mark [3] stands for this setting: metal salt concentration 1 mM, glutathione 2 mM.

Molecules are shown by their SMILES. ± gives the standard deviation of the averaged measurements.

As for `O=[N+]([O-])[O-].[Ag+]` [silver nitrate], the residual bioluminescent signal is, setting by setting: (metal salt concentration 0.0001 mM, glutathione 0 mM) 58.4 ± 11%; (metal salt concentration 0.0001 mM, glutathione 0.2 mM) 63.3 ± 6%; (metal salt concentration 0.0001 mM, glutathione 2 mM) 0.242 ± 0.17%; (metal salt concentration 0.000243 mM, glutathione 0 mM) 1.26 ± 0.36%; (metal salt concentration 0.000243 mM, glutathione 0.2 mM) 64.7 ± 3.9%; (metal salt concentration 0.000243 mM, glutathione 2 mM) 0.483 ± 0.34%. Besides, the residual bioluminescent signal was 0.58 ± 0.43% (metal salt concentration 0.0005 mM, glutathione 0 mM); 61.9 ± 10% (metal salt concentration 0.0005 mM, glutathione 0.2 mM); 0.58 ± 0.29% (metal salt concentration 0.0005 mM, glutathione 2 mM); 0.435 ± 0.38% under setting [1]; 0.918 ± 0.47% under setting [2]; 0.531 ± 0.3% under setting [3].

In the case of `O=[N+]([O-])[O-].O=[N+]([O-])[O-].[Cu+2]` [copper(II) nitrate], the residual bioluminescent signal runs as follows: (metal salt concentration 0.05 mM, glutathione 0 mM) 84.5 ± 15%; (metal salt concentration 0.05 mM, glutathione 0.2 mM) 54.9 ± 3.8%; (metal salt concentration 0.05 mM, glutathione 2 mM) 0.483 ± 0.17%; (metal salt concentration 0.125 mM, glutathione 0 mM) 86.3 ± 9.3%; (metal salt concentration 0.125 mM, glutathione 0.2 mM) 19.4 ± 1.1%; (metal salt concentration 0.125 mM, glutathione 2 mM) 0.531 ± 0.34%. The residual bioluminescent signal came to 65.3 ± 11% (metal salt concentration 0.2 mM, glutathione 0 mM); 5.12 ± 2% (metal salt concentration 0.2 mM, glutathione 0.2 mM); 0.628 ± 0.44% (metal salt concentration 0.2 mM, glutathione 2 mM); 0.628 ± 0.47% under setting [1]; 0.338 ± 0.17% under setting [2]; 0.435 ± 0.25% under setting [3].

`O=[N+]([O-])[O-].O=[N+]([O-])[O-].[Zn+2]` [zinc nitrate]: the residual bioluminescent signal (metal salt concentration 0.5 mM, glutathione 0 mM) amounted to 100 ± 3.4%; the residual bioluminescent signal (metal salt concentration 0.5 mM, glutathione 0.2 mM) was 29.7 ± 6%; the residual bioluminescent signal (metal salt concentration 0.5 mM, glutathione 2 mM) came to 0.435 ± 0.25%; the residual bioluminescent signal under setting [1] is 1.06 ± 0.55%; the residual bioluminescent signal under setting [2] is 0.918 ± 0.74%; the residual bioluminescent signal under setting [3] was determined as 0.387 ± 0.17%. For the same molecule, the residual bioluminescent signal (metal salt concentration 1.20 mM, glutathione 0 mM) was 0.387 ± 0.17%; the residual bioluminescent signal (metal salt concentration 1.20 mM, glutathione 0.2 mM) was determined as 0.676 ± 0.36%; the residual bioluminescent signal (metal salt concentration 1.20 mM, glutathione 2 mM) stood at 0.676 ± 0.36%; the residual bioluminescent signal (metal salt concentration 2.5 mM, glutathione 0 mM) turned out to be 0.58 ± 0.29%; the residual bioluminescent signal (metal salt concentration 2.5 mM, glutathione 0.2 mM) is 0.87 ± 0.43%; the residual bioluminescent signal (metal salt concentration 2.5 mM, glutathione 2 mM) came out at 0.338 ± 0.34%.

The values are drawn from the supplement of paper PMC11628255, “Interference of metal ions on the bioluminescent signal of firefly, Renilla, and NanoLuc luciferases in high-throughput screening assays” (Frontiers in Chemistry, 2024).
